Assay results published in PubChem BioAssay (NCATS).
Records with an inconclusive call do not appear. Calls of active or inactive are those of the source. Calls follow the shape of the dose curve; as a rule, active = well fitted inhibition curve with a large enough effect; inconclusive = small, poorly fitted or top-dose-only effect; inactive = flat fitted curve, though single readings scatter. Where a SMILES comes first, the peptide text is derived from it. [ ]: non-standard residue; d: D form. Ala(indol-2-yl) = N[C@@H](Cc1cc2ccccc2[nH]1)C(=O)O; Aib = CC(C)(N)C(=O)O

tested on: CRL-7250; assay: Cytotoxic Profiling of Annotated Libraries Using Quantitative High-Throughput Screening (AID 1296008); conditions: Five cell lines viability, CellTiter-Glo ATP luminescence, 48-72 h; max response: hits give low values; also: nearly all actives have a fitted effect of over 60% in size
Outline: (§1)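 Cytotoxicity was measured as CellTiter-Glo ATP luminescence, read after 10 min at room temperature. Compound treatment of the cells lasted 48 or 72 hr at 37 degrees Celsius in a qHTS format.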
% is scaled to controls: 0 for no effect and ±100 for the full control effect; potency is read from the fitted curve at half-maximal effect.

| SMILES | max response | Potency |
| --- | --- | --- |
| CC(C)(NC(=O)[C@@H](N)Cc1ccc(O)cc1)C(=O)N[C@@H](Cc1cc2ccccc2[nH]1)C(=O)N[C@@H](Cc1ccccc1)C(=O)O (H-Y[Aib][Ala(indol-2-yl)]F-OH) | -5.29% (inactive) |  |
| C[C@]12CC[C@H](O)C[C@H]1CC[C@@H]1[C@@H]2[C@H](O)C(=O)[C@]2(C)[C@@H](c3ccc(=O)oc3)CC[C@]12O |  | 41.1 nM (active) |
| CC[C@H]1C2CC3[C@@H]4N(C)c5ccccc5[C@]45C[C@@H]([C@H]2[C@H]5O)N3[C@@H]1O | -2.01% (inactive) |  |
| O=C(CC1NCCC[C@H]1O)Cn1cnc2cc(Br)c(Cl)cc2c1=O (stereo partly drawn) | -5.15% (inactive) |  |
| CC(=O)OC[C@]12C[C@H](OC(=O)CC(C)C)C(C)=C[C@H]1O[C@@H]1[C@H](O)[C@@H](OC(C)=O)[C@@]2(C)[C@@]12CO2 |  | 89.3 nM (active) |
| CC1=C[C@H]2O[C@@H]3C[C@H]4OC(=O)/C=C/C=C/C(=O)OCC/C(C)=C/C(=O)OC[C@@]2(CC1)[C@]4(C)[C@]31CO1 |  | 25.2 nM (active) |
| C=C(CO)C(=O)O[C@H]1CC(=C)[C@@H]2C[C@H](O)C(=C)[C@@H]2[C@H]2OC(=O)C(=C)[C@@H]21 | -4.04% (inactive) |  |
| CC1CCCC(=O)CCC/C=C/c2cc(O)cc(O)c2C(=O)O1 (stereo not drawn) | 3.12% (inactive) |  |
| O=C(OC[C@H]1O[C@@H](Oc2ccc(O)cc2CO)[C@H](O)[C@@H](O)[C@@H]1O)c1ccccc1 | 2.78% (inactive) |  |
| CC[C@@]1(O)C(=O)OCc2c1cc1n(c2=O)Cc2cc3c(OC)cccc3nc2-1 |  | 5080 nM (active) |
| CC(=O)OC[C@]12C[C@H](O)C(C)=C[C@H]1O[C@@H]1[C@H](O)[C@@H](O)[C@@]2(C)[C@]12CO2 |  | 4040 nM (active) |
| CC[C@H]1C[C@@H]2CC[C@@H](O2)[C@@H](C)C(=O)O[C@H](CC)C[C@H]2CC[C@H](O2)[C@H](C)C(=O)O[C@@H](C)C[C@@H]2CC[C@@H](O2)[C@@H](C)C(=O)O[C@H](CC)C[C@H]2CC[C@H](O2)[C@H](C)C(=O)O1 |  | 385 nM (active) |
| CC(=O)OC[C@]12C[C@H](O)C(C)=C[C@H]1O[C@@H]1[C@H](O)[C@@H](OC(C)=O)[C@@]2(C)[C@]12CO2 |  | 36 nM (active) |
| CO[C@H]1[C@H](O)[C@H](O[C@H]2CC[C@]3(C=O)C4CC[C@]5(C)[C@H](C6=CC(=O)OC6)CC[C@]5(O)C4CC[C@@H]3C2)O[C@@H](C)[C@@H]1O (stereo partly drawn) |  | 28.2 nM (active) |
| C[C@H]1O[C@@H](n2cnc3c(N)ncnc32)C[C@@H]1O | 0.373% (inactive) |  |
| CO[C@H]1[C@@H](O)[C@@H](C)O[C@@H](O[C@@H]2C=C3C(OC(C)=O)CC4(O)C(CC[C@]5(C)[C@@H](C6=CC(=O)OC6)CC[C@]45O)[C@@]3(C)CC2)[C@@H]1O (stereo partly drawn) |  | 137 nM (active) |
| CN(C)c1cc2c(cc1Sc1nc3c(N)nccc3n1CCNCC(C)(C)C)OCO2 |  | 1840 nM (active) |

tested on: HEK293; assay: as above; conditions: Five cell lines viability, CellTiter-Glo ATP luminescence, 48-72 h; max response: hits give low values
Outline: as §1

| SMILES | max response | Potency |
| --- | --- | --- |
| CCC(C)/C=C(C)/C=C/C1=CC2=C(Cl)C(=O)C(C)(OC(C)=O)C(=O)C2=CO1 (stereo not drawn) | -69.1% (inactive) |  |
| COC1CC(O[C@H]2CC[C@]3(C)C4CC[C@]5(C)[C@@H](C6=CC(=O)OC6)[C@@H](OC(C)=O)C[C@]5(O)C4CC[C@@H]3C2)OC(C)C1O (stereo partly drawn) |  | 502 nM (active) |
| C[C@H]1O[C@@H](O[C@H]2CC[C@]3(C=O)C4CC[C@]5(C)[C@@H](C6=CC(=O)OC6)CC[C@]5(O)[C@@H]4CC[C@]3(O)C2)C[C@@H](O)[C@@H]1O (stereo partly drawn) |  | 25.2 nM (active) |
| CC1=CC2OC3[C@H](O)C[C@@](C)([C@]34CO4)[C@@]2(CO)[C@H](O)C1=O (stereo partly drawn) |  | 1640 nM (active) |
| C=C1[C@@H](C)[C@H]2[C@H](Cc3ccccc3)NC(=O)[C@]23OC(=O)/C=C/C(=O)CCC[C@@H](C)C/C=C/[C@H]3[C@@H]1O |  | 1840 nM (active) |
| COC1CC(O[C@H]2CC[C@@]3(C)C(CCC4C3CC[C@]3(C)[C@@H](C5=CC(=O)OC5)CC[C@]43O)C2)OC(C)C1O (stereo partly drawn) |  | 79.6 nM (active) |
| CC(C)(C)[C@]1(O)C[C@@H]2OC(=O)C[C@@]23C(=O)O[C@@H]2OC(=O)[C@@H](O)[C@]213 | 1.81% (inactive) |  |
| C[C@H]1C/C=C/[C@H]2[C@@H]3O[C@]3(C)[C@@H](C)[C@H]3[C@H](Cc4ccccc4)NC(=O)[C@]32OC(=O)O/C=C/[C@@](C)(O)C1=O |  | 399 nM (active) |
| CNC(=O)c1cc(C#N)cc(C)c1NC(=O)c1cc(Br)nn1-c1ncccc1Cl |  | 13000 nM (active) |
| OCc1nnc2n1-c1ccc(Cl)cc1C(c1ccccc1Cl)=NC2 | -7.41% (inactive) |  |
| CN[C@@H]1C[C@H]2O[C@@](C)([C@@H]1OC)n1c3ccccc3c3c4c(c5c6ccccc6n2c5c31)C(=O)NC4 |  | 231 nM (active) |
| COC1CC(O[C@H]2CC[C@]3(C=O)C4CC[C@]5(C)[C@@H](C6=CC(=O)OC6)CC[C@]5(O)[C@@H]4CC[C@@H]3C2)OC(C)C1O[C@@H]1O[C@H](CO)[C@@H](O[C@@H]2O[C@H](CO)[C@@H](O)[C@H](O)[C@H]2O)[C@H](O)[C@H]1O (stereo partly drawn) |  | 219 nM (active) |
| CC[C@@H]1C[C@H]2CC[C@H](O2)[C@H](C)C(=O)O[C@@H](C)C[C@@H]2CC[C@@H](O2)[C@@H](C)C(=O)O[C@H](CC)C[C@H]2CC[C@H](O2)[C@H](C)C(=O)O[C@@H](C)C[C@@H]2CC[C@@H](O2)[C@@H](C)C(=O)O1 |  | 54.4 nM (active) |
| CO[C@@H]1C[C@H](O[C@H]2CC[C@@]3(C)C(CCC4C3CC[C@]3(C)[C@@H](C5=CC(=O)OC5)[C@@H](OC(C)=O)CC43O)C2)O[C@H](C)[C@@H]1O[C@H]1O[C@H](CO[C@@H]2O[C@H](CO)[C@@H](O)[C@H](O)[C@H]2O)[C@@H](O)[C@H](O)[C@H]1O (stereo partly drawn) |  | 873 nM (active) |
| CC(=O)O[C@@H]1[C@@H](O)[C@H]2O[C@@H]3C=C(C)[C@@H](O)C[C@]3(CO)[C@]1(C)[C@]21CO1 |  | 321 nM (active) |
| CO[C@H]1C[C@H](O[C@H]2CC[C@@]3(C)C(=CCC4C3CC[C@]3(C)[C@@H](C5=CC(=O)OC5)CC[C@]43O)C2)O[C@@H](C)[C@@H]1O[C@@H]1O[C@H](CO[C@@H]2O[C@H](CO)[C@@H](O)[C@H](O)[C@H]2O)[C@@H](O)[C@H](O)[C@H]1O (stereo partly drawn) | -7.06% (inactive) |  |
| C=C1[C@@H](C)[C@H]2[C@H](Cc3ccccc3)NC(=O)[C@]23[C@H](OC(C)=O)/C=C/[C@](C)(O)C(=O)[C@@H](C)C/C=C/[C@H]3[C@@H]1O |  | 731 nM (active) |
| c1cncc(OC[C@@H]2CCN2)c1 | 1.76% (inactive) |  |

| SMILES | max response | Potency |
| --- | --- | --- |
| CC(=O)OC[C@]12C[C@H](OC(=O)CC(C)C)C(C)=C[C@H]1O[C@@H]1[C@H](O)C[C@@]2(C)[C@]12CO2 |  | 563 nM (active) |
| CNc1ccc2oc(C[C@H]3O[C@@]4(CC[C@H]3C)O[C@H](C(C)C(=O)c3ccc[nH]3)[C@H](C)C[C@H]4C)nc2c1C(=O)O (stereo partly drawn) |  | 1300 nM (active) |
| C[N@@+]1(CC2CC2)CC[C@]23c4c5ccc(O)c4O[C@H]2C(=O)CC[C@@]3(O)[C@H]1C5 | 0.678% (inactive) |  |
| COc1ccc2c3c([nH]c2c1)C(C=C(C)C)N1C(=O)C2CCCN2C(=O)C1C3 (stereo not drawn) | -10.4% (inactive) |  |
| CC(=O)OC[C@]12C[C@H](OC(=O)CC(C)C)C(C)=C[C@H]1O[C@@H]1[C@H](O)[C@@H](O)[C@@]2(C)[C@]12CO2 |  | 25.2 nM (active) |
| CC(C)(NC(=O)[C@@H](N)Cc1ccc(O)cc1)C(=O)N[C@@H](Cc1cc2ccccc2[nH]1)C(=O)N[C@@H](Cc1ccccc1)C(=O)O (H-Y[Aib][Ala(indol-2-yl)]F-OH) | -3.45% (inactive) |  |
| C[C@]12CC[C@H](O)C[C@H]1CC[C@@H]1[C@@H]2[C@H](O)C(=O)[C@]2(C)[C@@H](c3ccc(=O)oc3)CC[C@]12O |  | 32.6 nM (active) |
| CC[C@H]1C2CC3[C@@H]4N(C)c5ccccc5[C@]45C[C@@H]([C@H]2[C@H]5O)N3[C@@H]1O | 0.828% (inactive) |  |
| O=C(CC1NCCC[C@H]1O)Cn1cnc2cc(Br)c(Cl)cc2c1=O (stereo partly drawn) | -10.4% (inactive) |  |
| CC(=O)OC[C@]12C[C@H](OC(=O)CC(C)C)C(C)=C[C@H]1O[C@@H]1[C@H](O)[C@@H](OC(C)=O)[C@@]2(C)[C@@]12CO2 |  | 22.4 nM (active) |
| CC1=C[C@H]2O[C@@H]3C[C@H]4OC(=O)/C=C/C=C/C(=O)OCC/C(C)=C/C(=O)OC[C@@]2(CC1)[C@]4(C)[C@]31CO1 |  | 8 nM (active) |
| C=C(CO)C(=O)O[C@H]1CC(=C)[C@@H]2C[C@H](O)C(=C)[C@@H]2[C@H]2OC(=O)C(=C)[C@@H]21 |  | 5700 nM (active) |
| CC1CCCC(=O)CCC/C=C/c2cc(O)cc(O)c2C(=O)O1 (stereo not drawn) | -3.13% (inactive) |  |
| O=C(OC[C@H]1O[C@@H](Oc2ccc(O)cc2CO)[C@H](O)[C@@H](O)[C@@H]1O)c1ccccc1 | 0.485% (inactive) |  |
| CC[C@@]1(O)C(=O)OCc2c1cc1n(c2=O)Cc2cc3c(OC)cccc3nc2-1 |  | 50.8 nM (active) |
| CC(=O)OC[C@]12C[C@H](O)C(C)=C[C@H]1O[C@@H]1[C@H](O)[C@@H](O)[C@@]2(C)[C@]12CO2 |  | 1010 nM (active) |
| CC[C@H]1C[C@@H]2CC[C@@H](O2)[C@@H](C)C(=O)O[C@H](CC)C[C@H]2CC[C@H](O2)[C@H](C)C(=O)O[C@@H](C)C[C@@H]2CC[C@@H](O2)[C@@H](C)C(=O)O[C@H](CC)C[C@H]2CC[C@H](O2)[C@H](C)C(=O)O1 |  | 21.7 nM (active) |
| CC(=O)OC[C@]12C[C@H](O)C(C)=C[C@H]1O[C@@H]1[C@H](O)[C@@H](OC(C)=O)[C@@]2(C)[C@]12CO2 |  | 8.1 nM (active) |
